PubChem BioAssay (Tox21)
Values without a mark were called inactive. Inconclusive results are not listed. Where a call stands in place of a potency, no number is given. The source made the active and inactive calls. Unless noted, calls come from the whole dose curve.

How the values were obtained:
[1] = Nuclear factor erythroid 2-related factor 2/antioxidant responsive element (Nrf2/ARE) small molecule agonists: qHTS cell viability counter screen in human keratinocytes (AID 1919968; active = well fitted curve in the direction sought with a large enough effect in the repeat runs; an effect the other way counts as inactive or inconclusive; note: nearly all actives have a fitted effect of over 55% in size; note: potency is the fitted concentration of half-maximal effect)
Outline: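 Measured as CellTiter-Fluor fluorescence, this readout tracks cytotoxicity in the same wells as the ARE-luciferase screen. HaCaT reporter cells (1,500/well) received compounds after a 5 h pre-incubation and were exposed for 23 h.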

[2] = Nuclear factor erythroid 2-related factor 2/antioxidant responsive element (Nrf2/ARE) small molecule agonists: luciferase reporter gene qHTS assay in human keratinocytes (AID 1919969); note: nearly all actives have a fitted effect of over 35% in size; note: potency is the fitted concentration of half-maximal effect
[3] = target: Gonadotropin-releasing hormone receptor (Homo sapiens) (UniProt P30968); assay: Human gonadotropin-releasing hormone receptor (GnRHR) small molecule agonists, calcium flux assay in GnRHR-HEK293 cells (AID 1920063); note: nearly all actives have a fitted effect of over 35% in size
Chain of Gonadotropin-releasing hormone receptor (Homo sapiens) (P30968 whole entry, looked up): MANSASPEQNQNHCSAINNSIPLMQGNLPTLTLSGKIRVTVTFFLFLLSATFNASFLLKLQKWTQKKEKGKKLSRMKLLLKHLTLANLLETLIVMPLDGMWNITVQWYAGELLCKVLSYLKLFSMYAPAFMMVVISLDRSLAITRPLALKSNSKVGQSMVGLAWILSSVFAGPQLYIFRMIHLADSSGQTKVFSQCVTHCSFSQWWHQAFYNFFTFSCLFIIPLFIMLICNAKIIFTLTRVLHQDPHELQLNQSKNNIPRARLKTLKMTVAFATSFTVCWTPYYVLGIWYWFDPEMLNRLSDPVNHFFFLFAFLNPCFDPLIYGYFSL
Outline: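 Fluorescence kinetics (480 nm excitation, 540 nm emission; 3 min, 1 s steps) report calcium mobilisation in human GnRHR-HEK293 cells in agonist mode. Dye incubation: 1 h, 37 C.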

[4] = target: KiSS-1 receptor (Homo sapiens) (UniProt Q969F8); assay: Human kisspeptin (KISS1R) small molecule agonists, calcium flux assay in KISS1R-HEK293 cells (AID 1920064; active = well fitted curve in the direction sought with a large enough effect in the repeat runs; an effect the other way counts as inactive or inconclusive)
Chain of KiSS-1 receptor (Homo sapiens) (Q969F8 whole entry, looked up): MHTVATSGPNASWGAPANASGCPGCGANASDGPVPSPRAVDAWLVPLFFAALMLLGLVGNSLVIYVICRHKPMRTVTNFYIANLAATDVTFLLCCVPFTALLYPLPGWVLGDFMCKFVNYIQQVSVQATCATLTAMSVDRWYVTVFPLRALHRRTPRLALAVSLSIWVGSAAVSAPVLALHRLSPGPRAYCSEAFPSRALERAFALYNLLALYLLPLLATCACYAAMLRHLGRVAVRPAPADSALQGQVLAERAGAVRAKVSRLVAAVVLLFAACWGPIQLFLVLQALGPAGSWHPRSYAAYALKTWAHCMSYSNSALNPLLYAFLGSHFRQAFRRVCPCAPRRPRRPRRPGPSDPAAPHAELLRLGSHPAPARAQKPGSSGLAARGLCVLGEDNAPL
Outline: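 Measures KISS1R agonism through calcium-sensitive dye fluorescence in stably transfected HEK293 cells, read for 3 min after pin-tool compound delivery; 15-point titrations in triplicate.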

[5] = G protein-coupled receptor (GPCR) small molecule agonists, calcium flux assay: HEK293 wild type cell line counter screen (AID 1920065)
Outline: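 Readout: fluorescence at 480 nm excitation/540 nm emission, sampled at 1 s intervals for 3 min. Cells had been cultured 18 h, then dye-loaded 1 h at 37 C before compound or ATP addition.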

[6] = p53 small molecule agonists, cell-based qHTS assay with rat liver microsomes (AID 1963578)
Outline: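 Agonist mode in p53RE-bla reporter cells, with compounds co-incubated 16 h at 37 C alongside 0.5 mg/mL rat liver microsomes and 0.5 mg/mL NADPH (final), followed by a 2 h LiveBLAzer detection step.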

[7] = p53 small molecule agonists, cell-based qHTS assay with human liver microsomes: qHTS cell viability counter screen (AID 1963579); note: nearly all actives have a fitted effect of over 45% in size
Outline: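 Metabolically activated exposure: compounds, human liver microsomes and NADPH (0.5 mg/mL final apiece) were added to p53RE-bla cells seeded 5 h earlier, left 16 h at 37 C, and then assessed for viability by CellTiter-Glo luminescence.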

[8] = p53 small molecule agonists, cell-based qHTS assay with rat liver microsomes: qHTS cell viability counter screen (AID 1963580); note: nearly all actives have a fitted effect of over 45% in size
Outline: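 Viability is assessed in parallel with the p53 reporter read: HCT-116 p53RE-bla cells receive compounds plus rat microsomes and NADPH (0.5 mg/mL final apiece), incubate 16 h at 37 C, and then CellTiter-Glo luminescence is recorded.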

[9] = p53 small molecule agonists, cell-based qHTS assay: qHTS cell viability counter screen (AID 1963581); note: nearly all actives have a fitted effect of over 45% in size
Outline: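 In the same plates used for the p53 bla reporter, HCT-116 cells given compounds for 16 h at 37 C received CellTiter-Glo; luminescence was recorded 30 min later at room temperature.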

[10] = p53 small molecule agonists, cell-based qHTS assay (AID 1963582; active = well fitted activation curve with a large enough effect in the signal ratio in the repeat runs, not every such curve was filed as active; the % refers to the signal ratio)
Outline: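 Compounds are pin-transferred in DMSO onto p53RE-bla cells and incubated 16 h at 37 C. The B/G FRET beta-lactamase substrate is then applied for 2 h at RT and fluorescence recorded.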

[11] = cAMP Responsive Elements (CRE) small molecule agonists, cell-based qHTS assay (AID 1963590)
Outline: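 Cell line: CRE-bla HEK 293T; medium DMEM/10% dialyzed FBS/0.1 mM NEAA/1 mM pyruvate/25 mM HEPES; 3 h compound exposure; beta-lactamase FRET readout after 2 h substrate loading at RT.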

[12] = cAMP Responsive Elements (CRE) small molecule antagonists, cell-based qHTS assay (AID 1963591; active = well fitted inhibition curve with a large enough effect in the signal ratio in the repeat runs, not every such curve was filed as active; the % refers to the signal ratio)
Outline: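 Inhibition of NKH477-driven (0.25 uM final) CRE-beta-lactamase signal in HEK293T cells, 3 h compound exposure at 37 °C, detected by FRET substrate fluorescence.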

[13] = target: Beta-2 adrenergic receptor (Homo sapiens) (UniProt P07550); assay: Adrenergic beta2 receptor (ADRB2) small molecule antagonists, cell-based qHTS assay (AID 1963592); note: series mostly up to about 92 µM; nearly all actives have a fitted effect of over 50% in size
Chain of Beta-2 adrenergic receptor (Homo sapiens) (P07550 whole entry, looked up): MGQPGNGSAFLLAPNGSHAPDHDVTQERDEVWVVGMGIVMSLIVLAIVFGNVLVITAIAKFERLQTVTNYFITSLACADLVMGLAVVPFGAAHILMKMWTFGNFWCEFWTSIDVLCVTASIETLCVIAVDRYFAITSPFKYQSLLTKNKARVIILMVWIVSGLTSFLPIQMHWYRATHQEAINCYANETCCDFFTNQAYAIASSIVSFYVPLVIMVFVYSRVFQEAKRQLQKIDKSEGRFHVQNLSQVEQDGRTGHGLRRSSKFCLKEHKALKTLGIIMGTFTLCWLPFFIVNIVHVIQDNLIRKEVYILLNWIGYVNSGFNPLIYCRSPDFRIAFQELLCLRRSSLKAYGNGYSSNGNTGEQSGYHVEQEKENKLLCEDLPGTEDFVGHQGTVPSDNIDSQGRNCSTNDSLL
Outline: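 Cells (CHO, stable ADRB2 overexpression) incubated 18-20hr at 37C; compounds added from DMSO; agonist mix (1nM isoproterenol, 100uM IBMX, 25uM Ro-20-1724) added; 0.5hr RT; d2-cAMP and anti-cAMP-cryptate added; 1hr RT; 665/615 nm read.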

[14] = target: D(2) dopamine receptor (Homo sapiens) (UniProt P14416); assay: Dopamine D2 receptor (DRD2) small molecule agonists, cell-based qHTS assay (AID 1963594); note: nearly all actives have a fitted effect of over 35% in size
Chain of D(2) dopamine receptor (Homo sapiens) (P14416 whole entry, looked up): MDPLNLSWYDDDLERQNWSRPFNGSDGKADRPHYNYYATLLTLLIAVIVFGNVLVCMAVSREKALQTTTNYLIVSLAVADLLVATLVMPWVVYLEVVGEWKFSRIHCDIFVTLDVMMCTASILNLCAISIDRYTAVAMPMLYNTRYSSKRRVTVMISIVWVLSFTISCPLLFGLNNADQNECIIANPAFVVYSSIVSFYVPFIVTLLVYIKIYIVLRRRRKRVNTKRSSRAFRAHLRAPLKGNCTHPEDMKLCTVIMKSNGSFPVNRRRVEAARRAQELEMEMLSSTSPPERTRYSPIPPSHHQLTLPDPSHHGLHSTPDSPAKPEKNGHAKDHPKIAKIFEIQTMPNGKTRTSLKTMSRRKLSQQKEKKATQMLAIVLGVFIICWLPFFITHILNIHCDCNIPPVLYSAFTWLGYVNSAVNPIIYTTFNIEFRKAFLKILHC
Outline: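 HEK293 cells stably expressing human DRD2, pre-treated with PDE inhibitor Ro20-1724 (0.1 mM final) and compound 10 min at room temperature, then stimulated with NKH477 (200nM […]) for 30 min. cAMP read by HTRF (665/620 nm).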

[15] = target: D(2) dopamine receptor (Homo sapiens) (UniProt P14416); assay: Dopamine D2 receptor (DRD2) small molecule antagonists, cell-based qHTS assay (AID 1963595; active = well fitted inhibition curve with a large enough effect in the signal ratio in the repeat runs, with a control signal flat; the % refers to the signal ratio)
Outline: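 In this cell-based antagonist screen, compounds act for 10 min at room temperature before a 30 min challenge with 12 nM quinpirole and 200 nM NKH477. cAMP is quantified by HTRF competition in DRD2-HEK293 cells containing 0.1 mM Ro20-1724.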

[16] = target: 5-hydroxytryptamine receptor 2A (Homo sapiens) (UniProt P28223); assay: 5-hydroxytryptamine receptor 2A (HTR2A) small molecule antagonists, cell-based qHTS assay (AID 1963586); note: nearly all actives have a fitted effect of over 45% in size
Chain of 5-hydroxytryptamine receptor 2A (Homo sapiens) (P28223 whole entry, looked up): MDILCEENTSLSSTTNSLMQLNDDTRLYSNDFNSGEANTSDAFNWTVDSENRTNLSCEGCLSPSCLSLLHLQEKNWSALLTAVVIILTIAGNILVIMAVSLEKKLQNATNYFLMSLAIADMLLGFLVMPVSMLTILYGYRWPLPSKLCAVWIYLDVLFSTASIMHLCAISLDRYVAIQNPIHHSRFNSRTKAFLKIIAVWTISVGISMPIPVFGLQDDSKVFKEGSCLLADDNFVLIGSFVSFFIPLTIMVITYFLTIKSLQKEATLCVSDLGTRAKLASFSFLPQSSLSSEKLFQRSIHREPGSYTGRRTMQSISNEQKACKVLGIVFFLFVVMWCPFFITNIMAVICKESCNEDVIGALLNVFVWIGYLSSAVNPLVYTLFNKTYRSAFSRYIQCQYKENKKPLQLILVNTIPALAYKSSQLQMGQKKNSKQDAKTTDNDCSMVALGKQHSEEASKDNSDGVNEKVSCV
Outline: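 Antagonist-mode intracellular calcium assay: DOI (4 nM) added after 5 min compound pre-incubation at room temperature to dye-loaded HTR2A-CHO cells. Fluorescence followed for 3 min, sampled every second.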

[17] = target: 5-hydroxytryptamine receptor 2A (Homo sapiens) (UniProt P28223); assay: 5-hydroxytryptamine receptor 2A (HTR2A) small molecule agonists, cell-based qHTS assay (AID 1963587); note: nearly all actives have a fitted effect of over 30% in size
Outline: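 CHO cells stably expressing human HTR2A, plated 18 h, loaded with calcium dye 1 h at 37 C. Agonist mode: compounds added and intracellular calcium fluorescence recorded kinetically for 2 min at 1 sec intervals.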

[18] = target: Muscarinic acetylcholine receptor M1 (Homo sapiens) (UniProt P11229); assay: Cholinergic receptor muscarinic 1 (CHRM1) small molecule antagonists, cell-based qHTS assay (AID 1963588); note: nearly all actives have a fitted effect of over 40% in size
Chain of Muscarinic acetylcholine receptor M1 (Homo sapiens) (P11229 whole entry, looked up): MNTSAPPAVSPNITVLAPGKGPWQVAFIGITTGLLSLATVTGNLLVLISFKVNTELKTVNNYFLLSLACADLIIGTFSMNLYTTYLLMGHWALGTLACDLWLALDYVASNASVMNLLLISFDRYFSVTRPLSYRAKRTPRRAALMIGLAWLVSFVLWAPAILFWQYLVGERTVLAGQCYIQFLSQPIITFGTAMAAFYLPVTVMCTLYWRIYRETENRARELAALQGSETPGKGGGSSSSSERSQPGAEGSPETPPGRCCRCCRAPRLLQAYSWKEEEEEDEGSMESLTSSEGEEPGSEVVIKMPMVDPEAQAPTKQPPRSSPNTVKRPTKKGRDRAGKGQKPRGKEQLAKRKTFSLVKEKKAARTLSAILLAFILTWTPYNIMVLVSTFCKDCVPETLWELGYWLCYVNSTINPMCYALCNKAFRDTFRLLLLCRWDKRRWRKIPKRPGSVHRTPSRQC
Outline: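 CHRM1-CHO calcium-flux assay, antagonist mode. Cells were seeded 18 h, dye-loaded 1 h at 37 C and given compound for 5 min at RT, then acetylcholine was added at 50nM. FDSS fluorescence was read 3 min; 15 concentrations, three runs.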

[19] = target: Muscarinic acetylcholine receptor M1 (Homo sapiens) (UniProt P11229); assay: Cholinergic receptor muscarinic 1 (CHRM1) small molecule agonists, cell-based qHTS assay (AID 1963589); note: nearly all actives have a fitted effect of over 35% in size
Outline: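 Each compound was tested at 15 concentrations across three independent runs on dye-loaded CHO cells stably expressing human CHRM1, reading intracellular calcium fluorescence kinetically at 1 sec intervals.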

[20] = target: Beta-2 adrenergic receptor (Homo sapiens) (UniProt P07550); assay: Adrenergic beta2 receptor (ADRB2) small molecule agonists, cell-based qHTS assay (AID 1963593);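 note: CHO cells stably overexpressing human ADRB2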
Outline: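 CHO cells stably over-expressing ADRB2 were plated overnight at 37C, then dosed with compounds plus a stimulation mix containing 100uM IBMX and 25uM Ro-20-1724 for 0.5hr at room temperature. cAMP was measured by HTRF competition, 1hr.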

Compound	Potency [1]	Potency [2]	Potency [3]	Potency [4]	Potency [5]	Potency [6]	Potency [7]	Potency [8]	Potency [9]	Potency [10]	Potency [11]	Potency [12]	Potency [13]	Potency [14]	Potency [15]	Potency [16]	Potency [17]	Potency [18]	Potency [19]	Potency [20]
CN(C)C(=O)Oc1cccc([N+](C)(C)C)c1	inactive	inactive	inactive	inactive	inactive	inactive	inactive	inactive	inactive	inactive	inactive	inactive	inactive	inactive	inactive	–	–	–	–	–
CC1(C)CC(=O)CC(C)(C)N1	inactive	inactive	inactive	inactive	inactive	inactive	inactive	inactive	inactive	–	inactive	inactive	inactive	inactive	inactive	inactive	inactive	inactive	–	–
CCn1c(=O)c2c(nc(/C=C/c3ccc(OC)c(OC)c3)n2C)n(CC)c1=O	inactive	inactive	inactive	inactive	inactive	inactive	inactive	inactive	inactive	inactive	–	inactive	–	inactive	inactive	–	inactive	–	–	–
C[C@H]1C[C@H]2[C@@H]3CCC4=CC(=O)C=C[C@]4(C)[C@@]3(Cl)[C@@H](O)C[C@]2(C)[C@@]1(O)C(=O)CO	inactive	inactive	inactive	inactive	inactive	inactive	inactive	inactive	inactive	inactive	–	–	inactive	inactive	inactive	–	–	–	–	–
CCCCC1C(=O)N(c2ccccc2)N(c2ccc(O)cc2)C1=O (stereo not given)	21.1 µM (active)	10.6 µM (active)	inactive	inactive	inactive	inactive	inactive	inactive	inactive	–	–	–	–	inactive	–	inactive	inactive	inactive	inactive	–
Nc1ccc2ccccc2c1S(=O)(=O)O	inactive	44.1 µM (active)	inactive	inactive	inactive	inactive	–	inactive	inactive	–	inactive	inactive	inactive	inactive	–	inactive	inactive	inactive	inactive	–
CCOCC(C)O (stereo not given)	inactive	inactive	inactive	inactive	inactive	–	inactive	inactive	inactive	–	inactive	inactive	inactive	inactive	inactive	inactive	inactive	inactive	inactive	inactive
C=C[Si](OC)(OC)OC	inactive	inactive	inactive	inactive	inactive	–	inactive	inactive	inactive	–	inactive	inactive	inactive	inactive	inactive	inactive	inactive	inactive	inactive	inactive
